Shiga toxin inh: inhibitors of Shiga toxin in Vero cells; Vero cells, Shiga toxin protein synthesis inhibition reporter; inhibition, % at 38.7 µM; 9.2% of 290,000 active; in the data active = inhibition mostly above about 28%, no sharp cut-off; inactive = mostly below about 43%; also: 0% is about no effect
Sm TGR block: inhibitors of Schistosoma mansoni thioredoxin glutathione reductase | purified TGR, DTNB reduction, TNB absorbance 405 nm | Potency, µM (top dose mostly 114 µM), for the others: top-dose activity change, negative = inhibition, actives largely listed as inhibitors | 3% of 360,000 active | AID 485364; also: potency is read from the fitted curve at half-maximal effect; % is scaled to controls: 0 for no effect and ±100 for the full control effect; nearly all actives have a fitted effect of over 60% in size
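Kinetic colorimetric format: TGR-catalysed, NADPH-driven DTNB reduction monitored via TNB absorbance. Enzyme dispensed at 20 nM; compound exposure 15 min at room temperature before reaction start.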
Tb PYK inh: blocks Trypanosoma brucei pyruvate kinase; Potency, µM (doses to about 76.8 µM), for inactives: at the top dose activity, negative = inhibition, actives largely listed as inhibitors; Q57TT1; 0.12% of 410,000 active; TbPYK enzyme, Kinase-Glo Plus ATP luminescence, 45 min; also: potency is read from the fitted curve at half-maximal effect; % is scaled to controls: 0 for no effect and ±100 for the full control effect; nearly all actives have a fitted effect of over 50% in size
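TbPYK + substrate in 50 mM TEA pH 7.2, 100 mM KCl, 10 mM MgCl2, 0.05% BSA, 0.01% Tween-20; cpd pinned; ADP 130 uM final; 45 min RT; Kinase-Glo Plus 10 min; luminescence endpoint.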
LmPK inhibitor: blocks Leishmania mexicana pyruvate kinase activity; Q27686; purified LmPK, Kinase-Glo ATP luminescence, 1 h; Potency, µM (doses to about 57.5 µM), for inactives: at the top dose activity change, negative = inhibition, most hits filed as inhibitors; 0.37% of 290,000 active; AID 1721; also: potency is read from the fitted curve at half-maximal effect; % is scaled to controls: 0 for no effect and ±100 for the full control effect
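Kinase-Glo luminescence read after 1 h RT reaction of 0.1 nM LmPK with 0.5 mM PEP and 0.1 mM ADP. Activity scaled between uninhibited and enzyme-free controls.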
Cycloheximide cs: counter-screen for Shiga toxin inhibitors: cycloheximide protein synthesis inhibition. cell reporter, cycloheximide protein synthesis inhibition counterscreen. max response, %. 12% of 300,000 active. AID 2314; in the data active = max response mostly above about 13%, no sharp cut-off; inactive = mostly below about 14%; also: read at 38.3 µM for the half of the compounds with a filed dose; 0% is about no effect
Giardia FBPA inh: blocks Giardia fructose-bisphosphate aldolase activity | purified Giardia FBPA | Potency, µM (series often up to 59.6 µM), for inactives: at the highest dose activity, negative = inhibition, usual class: inhibitors | 0.71% of 290,000 active; also: potency is read from the fitted curve at half-maximal effect; % is scaled to controls: 0 for no effect and ±100 for the full control effect; nearly all actives have a fitted effect of over 55% in size
Target sequence (A8B2U2 whole entry, looked up): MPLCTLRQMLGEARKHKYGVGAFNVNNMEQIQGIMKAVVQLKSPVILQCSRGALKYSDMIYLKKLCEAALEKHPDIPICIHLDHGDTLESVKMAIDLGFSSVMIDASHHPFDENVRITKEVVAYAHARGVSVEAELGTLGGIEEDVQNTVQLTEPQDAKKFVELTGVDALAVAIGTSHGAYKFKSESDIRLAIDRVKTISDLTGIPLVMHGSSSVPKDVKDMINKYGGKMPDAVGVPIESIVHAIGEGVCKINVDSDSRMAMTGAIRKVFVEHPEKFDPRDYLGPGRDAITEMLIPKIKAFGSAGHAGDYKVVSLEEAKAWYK
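40 nM FBPA preincubated 10 min at RT with compound (up to 57.5 uM final), then substrate plus GAPDH/TPI/NAD/arsenate coupling and diaphorase/resazurin added. Fluorescence read after 20 min at RT, 525/598 nm.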
Numbers without * were called inactive; ? = inconclusive; . = no result shown; [ ] = remark or other dose. The full list was thinned out, with hits kept by preference. Unless noted, calls follow the shape of the dose curve; as a rule, active = well fitted curve in the direction sought with a large enough effect; inconclusive = small, poorly fitted or top-dose-only effect, or another doubt; inactive = no such curve, though single readings can be large; an effect the other way counts as inactive or inconclusive.

SMILES | Shiga toxin inh | Sm TGR block | Tb PYK inh | LmPK inhibitor | Cycloheximide cs | Giardia FBPA inh
O=C(Nc1ccc(F)c(F)c1)c1ccc(=O)n(Cc2ccc(F)cc2)c1 | . | -3% | 1% | . | . | .
O=C(c1cc(COc2ccc(F)cc2F)on1)N1CCN(C2CCCC2)C(=O)C1 | 26 | -14% | -10% | 1% | 1 | 2%
COc1cc(NC(=O)COc2ccc(F)cc2)nc(OC)n1 | 7 | 1% | -4% | 7% | 0 | 1%
COc1ccc(CNC(=O)c2cccn2-c2nnc(N3CCCCC3)s2)c(OC)c1 | . | 0% | -2%[15.4 µM] | . | . | .
C#CCNC(=O)C1=C[C@H](c2ccc3c(c2)OCO3)C[C@H](OCc2ccc(CO)cc2)O1 | 20 | ? | 1% | 3% | 18* | -11%
O=C(N/N=C1\CC(c2ccccc2)Oc2ccccc21)c1cccnc1 (configuration not stated) | 7 | -4% | -10% | 1% | 6 | 12%
CC(C)CSc1nsc(N)n1 | 50 | 4% | -2% | -4% | 31 | 6%
O=C1c2ccccc2-c2onc3c(NCCO)cc(NC4CCCCC4)c1c23 | . | -7% | ? | . | . | .
CCOC(=O)c1ccccc1NC(=O)CSc1nc2ccccc2c(=O)n1CCCN1CCOCC1 | . | . | 6% | . | . | .
CC1=C(C(=O)OCc2ccccc2)C(c2ccccc2Br)NC(=O)N1 (configuration not stated) | -11 | 4% | -2% | 6% | -5 | -15%
COc1ccccc1CN(Cc1cc2cc(C)ccc2[nH]c1=O)Cc1nnnn1Cc1ccco1 | 53* | 40µM* | 1% | -1% | 13 | 9%
OCCC1CN(Cc2nc3c(s2)CCCC3)CCN1CCc1ccccc1 (configuration not stated) | 10 | -13% | -2% | 6% | -1 | -6%
Nc1nc2ccc(C(=O)Nc3ccccc3)cc2s1 | 168* | 1% | 0% | -3% | 93* | 6%
CC(=O)OC1OCCOC1NC(=S)Nc1cccc(C(F)(F)F)c1 (configuration not stated) | 66* | -12% | -10% | 5% | 19* | -10%
CCN1C(=O)[C@H]2[C@@H](c3ccc(-c4ccccc4)cc3)N[C@@](C)(C(=O)OC)[C@H]2C1=O | . | 40µM* | -7% | . | . | .
CCOC(=O)N1CCc2c(sc(NCc3cc(OC)ccc3OC)c2C(=O)Nc2cc(OC)ccc2OC)C1 | . | -36% | ? | . | . | .
Cc1c(N=NC2=C(O)CCCC2=O)c(=O)n(-c2ccccc2)n1C | -1 | 18µM* | -28% | 1% | 6 | ?
O=C(COc1ccccc1)NCCSCc1ccco1 | 13 | 25µM* | -1% | 1% | 12 | 3%
CCOC(=O)CSC1=Nc2ccccc2C2=NC(CCC(=O)NCc3ccc(OC)cc3)C(=O)N12 (configuration not stated) | . | 7% | 1% | . | . | .
Cc1nn(CCOc2ccccc2)c(=O)n1-c1c(F)cccc1F | 33* | -6% | -9% | -2% | 52* | 3%
Nc1ccccc1Nc1nc2ccccc2[nH]1 | 34* | -16% | 0% | -3% | 27* | -16%
O=c1cc(-c2ccc(O)c(O)c2)oc2cc(O)cc(O)c12 | 67* | -15% | -9% | -11% | 56* | -13%
O=C(Nc1ccc(F)c(Cl)c1)c1ccc2c(Cl)c3c(nc2c1)CCCC3 | . | -8% | 1% | . | . | .
Cc1cc2ncc(-c3ccccc3)nc2cc1C | 106* | -9% | -9% | -30% | 39* | 8%
COC(=O)C1CCN(S(=O)(=O)c2ccc(N3CCCCS3(=O)=O)cc2)CC1 | . | 0% | 1% | . | . | .
SMILES | Shiga toxin inh | Sm TGR block | Tb PYK inh | LmPK inhibitor | Cycloheximide cs | Giardia FBPA inh
Cc1cc(C)cc(OC(C)C(=O)Nc2nonc2-c2ccc(Br)cc2)c1 (configuration not stated) | . | -5% | 2% | . | . | .
O=C(Nc1cccc(Cl)c1)N1CC2CCCN2c2ccccc21 (configuration not stated) | . | -19% | -5% | . | . | .
O=C(Nc1ccc(N2CCCC2)c(Cl)c1)c1ccc(Br)o1 | 40 | 0% | -1% | -18% | 41* | ?
Cc1c(Cl)c(C(=O)N2CCCc3ccccc32)nn1C | 47* | 6% | -4% | -2% | 16 | 1%
CCC1(c2ccccc2)NC(=O)N(CC(=O)Nc2cc(S(=O)(=O)N3CCCCC3)ccc2N(C)C)C1=O (configuration not stated) | . | 4% | 7% | . | . | .
O=C(O)CCc1ccc(-c2ccc(Br)cc2)n1-c1cccc(O)c1 | 87* | 32µM* | -3% | -2% | 32* | 8%
O=c1c2ccccc2nnn1COc1cccc(Cl)c1 | 124* | -3% | -3% | -12% | 55* | 1%
Cc1cc(C)cc(NC(=O)CSc2nccn2C2CCCC2)c1 | . | 0% | 2% | . | . | .
COc1cccc(/C=N/NC(=O)N/N=C/c2cccc(OC)c2O)c1O | . | -5% | -5% | 0% | 25* | 1%
Cc1cc(O)ccc1Nc1nc(-c2cccnc2)cs1 | 51* | 0% | -29% | -9% | 31* | 18%
N/C(=N\NC(=O)c1cccs1)c1cc2cc(Cl)ccc2oc1=O | 49* | 5% | 4% | -4% | 36* | -15%
Cc1[nH]c2ccc(-c3n[nH]c(=S)n3C)cc2c1C | 2 | -4% | ? | -11% | -6 | 3%
O=C(Nc1ccc(F)cc1)c1ccc2nc[nH]c2c1 | 46* | -19% | -7% | -9% | 30* | 4%
Cc1ccc(-c2ccc(CCC(=O)O)n2NC(N)=S)cc1 | 7 | -21% | ? | 1% | 0 | -12%
Nc1nc2c(ncn2[C@@H]2O[C@H](CNCc3cnc(N4CCOCC4)nc3)[C@@H](O)[C@H]2O)c(=O)[nH]1 | . | . | -3% | . | . | .
COc1cccc(CNC(=O)Cn2ncn3nc(-c4cccs4)cc3c2=O)c1 | . | -6% | -2% | . | . | .
Cc1cc(SCC(=O)OCC(=O)N2CCN(C(=O)c3ccco3)CC2)c(C)cc1Br | -2 | ? | ? | 5% | 0 | -2%
Cn1ccnc1SCC(=O)N1CCc2ccccc21 | 79* | -21% | 2% | -13% | 31* | .
Cc1ccc(C(=O)Nc2ncc(Cc3ccccc3)s2)o1 | 80* | 0% | . | ? | 42* | -5%
CCCNc1ncnc2c1cnn2-c1ccc(OC)cc1 | -11 | -34% | . | 6% | -2 | -3%
COC(=O)CCC(C)C1CCC2C3CCC4CC(O)CCC4(C)C3=CC(=O)C12C (configuration not stated) | . | . | 3% | . | . | .
Cc1cc(C)cc(N(CC(=O)NCc2ccco2)C(=O)c2snc(C(N)=O)c2N)c1 | 36* | -28% | 6% | 8% | 33* | -2%
COc1ccc(/C=C/C(=O)NC2CCCCCC2)cc1S(=O)(=O)N1CCOCC1 | 21 | -4% | 0% | -3% | 19* | 8%
CCOc1ccc(CCNC(=O)c2ccc(CS(=O)(=O)c3ccccc3C)o2)cc1OCC | . | -3% | -11% | . | . | .
COCCCNC(=O)c1ccc(-c2nc(CS(=O)(=O)c3ccc(C)cc3)c(C)o2)cc1 | . | 25µM* | 2% | . | . | .

Screening results (PubChem)
